# Screening data as filed in PubChem BioAssay.
# Shown are actives, neighbours in structure and some others; about 21% of the full set was active somewhere.
# VP16 counter – inhibits Gal4-VP16 luciferase reporter, ROR gamma counter-screen; Potency, µM (doses to about 53.6 µM), for inactives: at the top dose activity, negative = inhibition, hits mostly inhibitors; Drosophila S2 Gal4-VP16 UAS-luciferase, luminescence, 20 h; 310,000 tested, 3.5% active;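 also: Gal4-VP16 expression switched on by copper sulfate through the metallothionein promoter; potency is read from the fitted curve at half-maximal effect; nearly all actives have a fitted effect of over 50% in size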
# DT40 TDP1 no CPT – qHTS for Inhibitors of human tyrosyl-DNA phosphodiesterase 1 (TDP1): qHTS in cells in absence of CPT; 420,000 tested, 15% active; Potency, µM (top dose mostly 46.2 µM), without a hit: at the highest dose activity change, negative = growth inhibition, hits mostly inhibitors; AID 686978, 2013; DT40 Tdp1-/- hTDP1 cells, no CPT, ATP luminescence, 48 h; also: potency is read from the fitted curve at half-maximal effect; nearly all actives have a fitted effect of over 55% in size
#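 Chicken DT40 Tdp1-/- cells complemented with human TDP1, screened without camptothecin (DMSO vehicle only), 400 cells/well. Compounds pin-transferred, cells incubated at 37 °C for at least 48 hr. Growth read as ATP-dependent luminescence (CellTiter-Glo, 30 min at RT).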
# DT40 TDP1 CPT – DT40-hTDP1 cell growth loss with CPT; chicken DT40 Tdp1-/-;hTDP1 cells + 20 nM CPT, ATP luminescence, 48 h; Potency, µM (top dose mostly 46.2 µM), without a hit: top-dose activity change, negative = growth inhibition, actives largely listed as inhibitors; 420,000 tested, 12% active; AID 686979; also: potency is read from the fitted curve at half-maximal effect; nearly all actives have a fitted effect of over 55% in size
#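 Chicken DT40 Tdp1-/- cells stably complemented with human TDP1 were seeded at 400 cells/well in medium containing 20 nM camptothecin, exposed to pin-transferred compounds, and grown at 37 °C for at least 48 hr. Viability was read as ATP luminescence.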
# ELG1 repair inh – ELG1-dependent DNA repair inhibition | HEK293T ELG1-luciferase reporter, luminescence, 16 h; DNA damage induced by 5-fluorouridine | Potency, µM (doses to about 46.1 µM), inactives show at the highest dose activity change, negative = inhibition, actives largely listed as inhibitors | 330,000 tested, 2.3% active | AID 504467; also: potency is read from the fitted curve at half-maximal effect; nearly all actives have a fitted effect of over 55% in size
#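 Cells (2,000 per well) received 5-fluorouridine plus test compound or DMSO and were incubated 16 hr at 37 °C, 5% CO2. Luciferase activity was read by luminescence 30 min after ONE-Glo addition; signal suppression marked inhibition of damage-induced ELG1 function.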
# IL1B secr inh – inflammasome signaling inhibition, IL-1 beta readout. activity change, % at 57.5 µM. 360,000 tested, 4.7% active. THP-1 LPS/ATP IL-1B secretion, AlphaLISA, 16 h; active compounds read low. AID 743279; in the data active = activity change below about -50%; inconclusive = mostly about -30% to -49%
#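 THP-1 cells pretreated 1 hr with compounds (up to 57.5 uM final), then stimulated with LPS (250 ng/mL final) plus ATP (1.25 mM final); secreted IL-1B measured by AlphaLISA after 16 hr, decreased signal indicating inhibition.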
# RORgamma inh – ROR gamma (mouse) transcription inhibition | P51450 | Drosophila S2 Gal4-RORgamma UAS-luciferase reporter, 20 h | Potency, µM (top dose mostly 53.6 µM), for inactives: at the highest dose activity change, negative = inhibition, most hits filed as inhibitors | 310,000 tested, 5.4% active | AID 2551; also: potency is read from the fitted curve at half-maximal effect; nearly all actives have a fitted effect of over 60% in size
# Target sequence (P51450 whole entry, looked up, the tested form may be a part): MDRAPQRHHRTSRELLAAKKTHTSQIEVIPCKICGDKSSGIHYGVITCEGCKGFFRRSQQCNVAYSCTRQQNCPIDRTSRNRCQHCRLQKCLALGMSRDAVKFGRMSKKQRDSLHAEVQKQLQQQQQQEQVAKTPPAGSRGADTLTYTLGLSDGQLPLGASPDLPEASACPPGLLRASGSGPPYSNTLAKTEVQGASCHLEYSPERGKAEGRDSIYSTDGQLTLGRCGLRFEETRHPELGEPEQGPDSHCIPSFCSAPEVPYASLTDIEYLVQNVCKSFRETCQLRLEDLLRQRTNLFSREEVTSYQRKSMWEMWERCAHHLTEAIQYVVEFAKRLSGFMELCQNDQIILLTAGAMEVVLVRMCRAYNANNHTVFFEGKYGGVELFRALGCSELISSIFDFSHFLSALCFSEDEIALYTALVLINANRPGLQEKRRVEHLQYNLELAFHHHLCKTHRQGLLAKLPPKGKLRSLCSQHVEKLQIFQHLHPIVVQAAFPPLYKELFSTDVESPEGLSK
#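 ROR gamma transcriptional activity was tracked as Gal4-UAS luciferase output in stably transfected Drosophila Schneider cells, with compound added 1 hr before 700 uM copper sulfate induction and a 20 hr ambient-temperature incubation.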
# An asterisk follows results filed as active; ? = inconclusive; nt = no result given; [ ] = remark or other dose. Unless noted, calls follow the shape of the dose curve; as a rule, active = well fitted curve in the direction sought with a large enough effect; inconclusive = small, poorly fitted or top-dose-only effect, or another doubt; inactive = no such curve, though single readings can be large; an effect the other way counts as inactive or inconclusive. % is scaled to controls: 0 for no effect and ±100 for the full control effect.
SMILES,VP16 counter,DT40 TDP1 no CPT,DT40 TDP1 CPT,ELG1 repair inh,IL1B secr inh,RORgamma inh
CCC(=O)N1N=C(c2c(-c3ccccc3)c3cc(Cl)ccc3[nH]c2=O)CC1c1ccco1 (stereo not drawn),?,23.1µM*,18.4µM*,?,?,?
Cc1ccccc1-n1c(SCC(=O)c2c(N)n(C)c(=O)n(C)c2=O)nnc1-c1cccnc1,0.5%,-21.4%,-12.7%,?,0.8,2.8%
CCSc1nc(NCCN(C)C)c2c3c(sc2n1)COC(C)(CC)C3 (stereo not drawn),0.7%,?,20.6µM*,-4.9%,?,5.0%
CN(C)S(=O)(=O)c1ccc(NC(=O)CN2CCN(c3ccccn3)CC2)cc1,5.2%,-9.8%,?,-5.2%,-10.1,5.3%
CCc1ccccc1OCC(=O)NCC1COc2ccccc2O1 (stereo not drawn),nt,?,?,1.1%,-11.7,nt
COc1ccc(OC)c(Nc2cc(C(=O)NCCCN3CCOCC3)c3ccccc3n2)c1,-7.9%,23.1µM*,?,?,-62.8*,-12.8%
Cc1cnc(=O)[nH]c1SCc1ccccc1F,-12.0%,-3.5%,-3.0%,0.0%,-15.7,14.2%
N#C/C(=C\c1coc2ccccc2c1=O)C(N)=S,?,14.6µM*,?,-5.2%,4.3,12.6µM*
O=C(COc1ccccc1)Nc1ccc2nc(SCCOc3ccccc3)sc2c1,nt,?,-23.0%,nt,nt,nt
O=S(=O)(c1ccccc1Br)N(Cc1ccccc1)Cc1ccco1,-13.2%,nt,nt,nt,nt,2.6%
CC1=NN(C(=O)CSCc2ccccc2)C(O)(c2ccc(F)cc2)C1 (stereo not drawn),?,-24.8%,1.4%,-19.9%,-3.6,7.08µM*
O=S(=O)(Nc1ccccc1OC(F)F)c1ccc(S(=O)(=O)N2CCCC2)cc1,nt,?,?,-1.6%,21.2,nt
COc1ccc(C(=O)N2CCC3(CCN(Cc4nccs4)CC3)CC2)cc1,-2.5%,-22.3%,-0.2%,nt,nt,4.2%
Cc1ccc(CSc2nccc(-c3c(C)nc4ccccn34)n2)cc1,-23.5%,16.4µM*,?,14.6µM*,-12.2,?
CC12CCC(C(=O)Nc3ccc(SC(F)F)cc3)(CC1=O)C2(C)C (stereo not drawn),-1.9%,-27.3%,?,-7.5%,-80.7*,23.7%
CC(Oc1ccccc1)C(=O)NC1=NCCS1 (stereo not drawn),-4.3%,-7.6%,5.2%,?,?,-40.9%
O=C(O)CCC/C=C\C[C@@H]1C(/C=C/[C@@H](O)COc2cccc(C(F)(F)F)c2)[C@@H](O)C[C@@H]1O (stereo partly drawn),nt,-5.0%[4.12 µM],5.0%[4.12 µM],nt,nt,nt
CCOc1ccccc1C=C1SC(=S)N(CC)C1=O,nt,-19.2%,-4.9%,nt,1.0,nt
CCCCc1ccc(NC(=O)CSc2nc3ccccc3nc2N2CCOCC2)cc1,nt,25.9µM*,?,nt,nt,nt
Cc1cc(C)n(-c2nc3sc4c(c3c3nnc(SCC(N)=O)n23)CC(C)(C)OC4)n1,-3.9%,-23.6%,4.8%,?,-21.5,7.6%
O=C1NC[C@@H](CCCCN2CCN(CC3CCCCC3)C(=O)C2=O)N(CCC2CCCCC2)C1=O,nt,-17.1%,-1.3%,nt,1.7,nt
O=C(CN1CCN(c2ccccc2O)CC1)Nc1cc(S(=O)(=O)N2CCCC2)ccc1Cl,nt,?,16.4µM*,?,?,nt
COCC(=O)N(C)[C@H]1C[C@H]2c3[nH]c4ccccc4c3CCN2C(=O)[C@H]1[C@H](C)O,nt,?,-20.1%,nt,19.4,nt
CCN(CC(=O)Nc1ccccc1C(=O)OC)S(=O)(=O)c1ccccc1,-3.3%,?,23.1µM*,?,22.2,23.6%
Cn1c2ccccc2c2cc(/C=N/NC(=O)c3ccccc3F)ccc21,?,?,23.1µM*,23.1µM*,-2.4,?
SMILES,VP16 counter,DT40 TDP1 no CPT,DT40 TDP1 CPT,ELG1 repair inh,IL1B secr inh,RORgamma inh
C#CCN(C[C@H]1[C@H](OC(=O)NCc2ccc(OC)c(OC)c2)[C@H](OC(=O)NCc2ccc(OC)c(OC)c2)C[C@@H](C(=O)OC)[C@H]1C(=O)OC)S(=O)(=O)c1ccc(C)cc1,nt,13µM*,20.6µM*,nt,-13.6,nt
O=C(NCCc1ccc(Cl)cc1)c1nnc(Cc2ccc(Cl)cc2)o1,-3.6%,-8.3%,-23.6%,21.2%,-26.1,-0.6%
Clc1ccc(C2=Nn3c(nnc3-c3n[nH]c4c3CCC4)SC2)cc1,-4.0%,2.91µM*,4.11µM*,1.3%,-4.6,-23.7%
CC(=O)COc1ccc2c(C)c(-c3ccccc3)c(=O)oc2c1,?,25.9µM*,?,?,-5.9,-3.0%
CCN(CC)S(=O)(=O)c1cccc(C(=O)N/N=C/c2ccc([N+](=O)[O-])o2)c1,?,?,20.6µM*,?,-89.5*,10µM*
COc1cccc(CNc2ncc(C(=O)Nc3cc(OC)c(OC)c(OC)c3)c(C)n2)c1,7.2%,9.2µM*,8.2µM*,?,25.9,18.6%
O=C(CSc1ccccc1)N1CCN(c2ccccn2)CC1,-4.8%,?,4.4%,?,-10.0,?
Cc1ccc(NC(=O)C(Cc2ccccc2)NS(=O)(=O)c2ccc3c(c2)CCC(=O)N3)cc1 (stereo not drawn),nt,-44.2%,2.2%,nt,nt,nt
O=c1c2ccccc2nc2c3ccccc3c3nncn3n12,-8.7%,5.17µM*,7.31µM*,0.0%,-7.7,-29.0%
CCC(=O)Nc1sc2c(c1C(N)=O)CCN(C(C)=O)C2,-4.4%,20.8%,-1.7%,?,6.5,?
CCCSc1nc2sc3c(c2c(=O)n1-c1ccccc1)CCC(C)C3 (stereo not drawn),nt,-14.7%,-11.4%,nt,nt,nt
COc1cc(CC(=O)Nc2cc(S(=O)(=O)N3CCOCC3)ccc2N2CCCC2)cc(OC)c1OC,nt,-3.6%,-21.3%,nt,-7.9,nt
CC(C)C[C@H]1CN(CCCC[C@@H]2CNC(=O)C(=O)N2CC2CCCCC2)C(=O)C(=O)N1CCc1ccccc1,nt,-15.0%,13.8%,nt,21.7,nt
CC(C)c1c(C(=O)N/N=C/c2ccccc2OCc2c(F)cccc2Cl)nnn1-c1nonc1N,-4.1%,2.31µM*,5.8µM*,-6.4%,68.7,-13.0%
O=C(NCc1ccccc1)C(c1ccc(C(F)(F)F)cc1)n1c(=O)c(-c2ccco2)nc2ccccc21 (stereo not drawn),nt,20.6µM*,?,nt,0.0,nt
CCCCn1c(CCn2nc(C)c(Br)c2C)n[nH]c1=S,?,1.6%,-14.5%,0.8%,11.3,11.2µM*
Cc1ccc(CSc2nc3ccc(NC(=O)COc4ccccc4)cc3s2)cc1,nt,?,14.6µM*,nt,nt,nt
CCCNC(=O)c1cnn2c(C(F)F)cc(-c3ccccc3)nc12,nt,20.6µM*,20.6µM*,nt,nt,nt
CCN(CC)S(=O)(=O)c1cc(NC(=O)c2ccc3c(c2)NC(=O)C(C)S3)ccc1C (stereo not drawn),nt,20.6µM*,20.6µM*,?,-57.9*,nt
CCNc1nc(=S)nc(NCc2ccccc2)[nH]1,7.08µM*,nt,nt,18.7%,nt,3.16µM*
